In PubChem BioAssay:
Calls of active or inactive are those of the source.

Experiments:
[1] = system: Plasmodium falciparum Sir2 (PF13_0152, Sir2A); experiment: pfSir2 binders on small-molecule microarrays, primary screen, biochemical, small-molecule microarray, 635 nm fluorescence (AID 1098); settings: small-molecule microarray binding, fluorescence 635 nm; higher = more signal;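 note: score merges spot fluorescence intensity with its signal-to-noise ratio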
[2] = small-molecule microarray binders of probe aDKK1, primary screen, biochemical, biotinylated probe, 635/667 nm fluorescence (AID 1099); settings: higher = more signal;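 note: score merges 667nm spot fluorescence with signal to noise across triplicate slides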
[3] = small-molecule microarray binders of probe aCHRDL2, primary screen, biochemical, biotinylated probe, 635/667 nm fluorescence (AID 1100); settings: higher = more signal
[4] = splicing luciferase reporter signal modulators, primary screen, spliceosome inhibition project, cell-based, HEK293, splice +/- reporter (AID 1101); settings: luminescence, 24 h, higher = more signal, called active from +8 up or from −8 down;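 note: HEK293 cells carrying a splicing-competent luciferase reporter gene; test concentration not given here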
[5] = target: Fibroblast growth factor 10 (Homo sapiens) (UniProt O15520); experiment: FGF10 binders on small-molecule microarrays, primary screen, biochemical, small-molecule microarray, 635 nm fluorescence (AID 1102); settings: FGF10 binding, fluorescence 635 nm, higher = more signal
[6] = system: glycogen synthase kinase-3 (GSK3A per assay name; protocol says GSK3B); experiment: GSK3 binders on small-molecule microarrays, primary screen, biochemical, small-molecule microarray, 635 nm fluorescence, GSK3A (AID 1103); settings: small-molecule microarray binding, fluorescence 635 nm; higher = more signal; note: the record names both GSK3A and GSK3B
[7] = target: Epidermal growth factor receptor (Homo sapiens) (UniProt P00533); experiment: EGFR binders on small-molecule microarrays, primary screen, biochemical, small-molecule microarray, 635 nm fluorescence (AID 1104); settings: EGFR binding, higher = more signal;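 note: score merges 667 nm emission intensity with spot signal to noise over triplicate slides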
[8] = target: Follistatin-related protein 3 (Homo sapiens) (UniProt O95633); experiment: FSTL3 binders on small-molecule microarrays, primary screen, biochemical, small-molecule microarray, 635 nm fluorescence (AID 1105); settings: FSTL3 binding, higher = more signal;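 note: score merges emission near 667 nm and signal to noise per printed spot across three slides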
[9] = target: Dickkopf-related protein 1 (Homo sapiens) (UniProt O94907); experiment: DKK1 binders on small-molecule microarrays, primary screen, biochemical, small-molecule microarray, 635 nm fluorescence scan (AID 1106); settings: DKK1 binding, higher = more signal;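 note: score merges emission near 667 nm with signal to noise over three replicate slides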
[10] = system: Inhibin beta A chain (activin A); experiment: INHBA (activin A) binders on microarrays, primary screen, biochemical, small-molecule microarray, 635 nm fluorescence scan (AID 1107); settings: small-molecule microarray binding, higher = more signal;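 note: mouse activin A protein probed at 4.33 µg/mL on printed slides; score merges bound-protein fluorescence near 667 nm with spot signal-to-noise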
[11] = system: Human papillomavirus type 1a protein E7 (residues 44-93); experiment: HPV1a E7 fragment binders on microarrays, primary screen, biochemical, small-molecule microarray, residues 44-93, 635 nm fluorescence (AID 1108); settings: small-molecule microarray binding, fluorescence 635 nm; higher = more signal;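 note: E7 fragment applied at 1 µg/mL in TBST for 1 h at 4 C; score combines spot fluorescence with its signal to noise ratio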
[12] = modulators of HCV replicon luciferase signal, primary screen, HCV replication inhibitor project, Huh7 cells, luciferase reporter (AID 1109); settings: 48 h, higher = more signal;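 note: huh7 hepatoma cells harbouring a luciferase neomycin HCV replicon reporter; luciferase luminescence as measure of HCV replicon replication; test concentration not given here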
[13] = target: Left-right determination factor 2 (Homo sapiens) (UniProt O00292); experiment: LEFTY2 binders on small-molecule microarrays, primary screen, biochemical, small-molecule microarray, 635 nm fluorescence scan (AID 1110); settings: LEFTY2 binding, higher = more signal
[14] = target: Calmodulin-1 (Homo sapiens) (UniProt P0DP23); experiment: CALM1 binders on microarrays, EGTA buffer, profiling panel, biochemical, small-molecule microarray, Cy5-labelled CALM1 (AID 1111); settings: Cy5-CALM1 binding fluorescence, higher = more signal;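 note: labelled calmodulin applied in Tris saline Tween buffer holding calcium plus EGTA and DTT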
[15] = target: Calmodulin-1 (Homo sapiens) (UniProt P0DP23); experiment: calcium-bound CALM1 binders on microarrays, profiling panel, artefact control for SMM control-protein annotation, biochemical, small-molecule microarray, Cy5-labelled CALM1, plus calcium (AID 1112); settings: Cy5-CALM1 binding fluorescence, higher = more signal;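 note: score merges spot fluorescence with signal to noise from triplicate slides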
[16] = small-molecule microarray binders of probe aWnt5a, primary screen, biochemical, biotinylated probe, 635/667 nm fluorescence (AID 1113); settings: higher = more signal;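 note: score merges 667 nm fluorescence intensity with signal-to-noise per printed feature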
[17] = small-molecule microarray binders of probe aShh, primary screen, biochemical, biotinylated probe, 635/667 nm fluorescence (AID 1114); settings: higher = more signal;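 note: probe is biotin-labelled aShh protein from a stem cell growth factor screen; measures binding of labelled protein to compounds printed on the slide; score merges feature fluorescence at 667 nm with signal-to-noise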
[18] = small-molecule microarray binders of probe aNog, primary screen, biochemical, biotinylated probe, 635/667 nm fluorescence (AID 1115); settings: higher = more signal;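 note: probe is biotinylated aNog protein used at 0.15 µg/mL for 1 h at 4 C; z-score combines 667 nm fluorescence of each spot with its signal to noise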
[19] = target: Torsin-1A-interacting protein 1 (Homo sapiens) (UniProt Q5JTV8); experiment: LAP1 binders from COS7 cell lysate, primary screen, small-molecule microarray, 635/667 nm fluorescence (AID 1116); settings: COS7-hLAP1 lysate binding, 635 nm fluorescence, higher = more signal
[20] = target: Alpha-bungarotoxin (Bungarus multicinctus) (UniProt P60615); experiment: alpha-bungarotoxin binders on microarray, profiling panel, artefact control for SMM control protein annotation, biochemical, small-molecule microarray, Alexa647 label, 635/667 nm fluorescence (AID 1117); settings: alpha-BTX-A647 binding fluorescence, higher = more signal
Chain of Alpha-bungarotoxin (Bungarus multicinctus) (P60615 whole entry, looked up): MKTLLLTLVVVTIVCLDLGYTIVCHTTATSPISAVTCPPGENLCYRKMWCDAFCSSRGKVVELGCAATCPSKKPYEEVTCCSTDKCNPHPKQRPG

Chain of Torsin-1A-interacting protein 1 (Homo sapiens) (Q5JTV8 whole entry, looked up): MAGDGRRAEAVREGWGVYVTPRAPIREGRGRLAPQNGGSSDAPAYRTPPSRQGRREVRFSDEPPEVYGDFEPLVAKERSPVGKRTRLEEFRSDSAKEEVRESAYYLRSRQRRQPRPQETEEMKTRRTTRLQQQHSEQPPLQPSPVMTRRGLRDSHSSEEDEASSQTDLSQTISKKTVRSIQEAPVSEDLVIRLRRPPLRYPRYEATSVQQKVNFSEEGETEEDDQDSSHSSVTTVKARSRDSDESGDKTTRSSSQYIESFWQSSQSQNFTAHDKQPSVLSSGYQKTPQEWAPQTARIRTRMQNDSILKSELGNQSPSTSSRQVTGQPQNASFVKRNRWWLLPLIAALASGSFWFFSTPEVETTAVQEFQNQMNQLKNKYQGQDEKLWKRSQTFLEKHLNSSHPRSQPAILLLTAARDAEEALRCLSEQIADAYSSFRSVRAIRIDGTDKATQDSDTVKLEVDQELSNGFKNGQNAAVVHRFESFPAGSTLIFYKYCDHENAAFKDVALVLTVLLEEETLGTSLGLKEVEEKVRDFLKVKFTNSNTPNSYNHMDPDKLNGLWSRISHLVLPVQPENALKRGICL
Chain of Fibroblast growth factor 10 (Homo sapiens) (O15520 whole entry, looked up): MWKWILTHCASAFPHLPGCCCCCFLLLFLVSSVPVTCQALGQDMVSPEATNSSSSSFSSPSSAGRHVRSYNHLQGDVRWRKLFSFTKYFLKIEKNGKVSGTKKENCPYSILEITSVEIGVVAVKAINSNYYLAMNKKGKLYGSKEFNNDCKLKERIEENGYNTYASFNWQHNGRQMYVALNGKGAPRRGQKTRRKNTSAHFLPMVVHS
Chain of Left-right determination factor 2 (Homo sapiens) (O00292 whole entry, looked up): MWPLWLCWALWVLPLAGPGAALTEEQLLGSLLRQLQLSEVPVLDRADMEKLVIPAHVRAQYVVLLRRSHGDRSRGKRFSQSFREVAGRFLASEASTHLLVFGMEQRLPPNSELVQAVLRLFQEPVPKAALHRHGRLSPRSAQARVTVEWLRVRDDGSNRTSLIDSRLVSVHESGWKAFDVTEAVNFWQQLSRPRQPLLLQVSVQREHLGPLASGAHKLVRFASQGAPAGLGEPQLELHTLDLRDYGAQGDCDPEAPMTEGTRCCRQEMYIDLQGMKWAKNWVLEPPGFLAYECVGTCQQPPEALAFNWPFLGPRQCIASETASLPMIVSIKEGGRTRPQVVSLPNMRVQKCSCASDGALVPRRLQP
Chain of Epidermal growth factor receptor (Homo sapiens) (P00533 whole entry, looked up): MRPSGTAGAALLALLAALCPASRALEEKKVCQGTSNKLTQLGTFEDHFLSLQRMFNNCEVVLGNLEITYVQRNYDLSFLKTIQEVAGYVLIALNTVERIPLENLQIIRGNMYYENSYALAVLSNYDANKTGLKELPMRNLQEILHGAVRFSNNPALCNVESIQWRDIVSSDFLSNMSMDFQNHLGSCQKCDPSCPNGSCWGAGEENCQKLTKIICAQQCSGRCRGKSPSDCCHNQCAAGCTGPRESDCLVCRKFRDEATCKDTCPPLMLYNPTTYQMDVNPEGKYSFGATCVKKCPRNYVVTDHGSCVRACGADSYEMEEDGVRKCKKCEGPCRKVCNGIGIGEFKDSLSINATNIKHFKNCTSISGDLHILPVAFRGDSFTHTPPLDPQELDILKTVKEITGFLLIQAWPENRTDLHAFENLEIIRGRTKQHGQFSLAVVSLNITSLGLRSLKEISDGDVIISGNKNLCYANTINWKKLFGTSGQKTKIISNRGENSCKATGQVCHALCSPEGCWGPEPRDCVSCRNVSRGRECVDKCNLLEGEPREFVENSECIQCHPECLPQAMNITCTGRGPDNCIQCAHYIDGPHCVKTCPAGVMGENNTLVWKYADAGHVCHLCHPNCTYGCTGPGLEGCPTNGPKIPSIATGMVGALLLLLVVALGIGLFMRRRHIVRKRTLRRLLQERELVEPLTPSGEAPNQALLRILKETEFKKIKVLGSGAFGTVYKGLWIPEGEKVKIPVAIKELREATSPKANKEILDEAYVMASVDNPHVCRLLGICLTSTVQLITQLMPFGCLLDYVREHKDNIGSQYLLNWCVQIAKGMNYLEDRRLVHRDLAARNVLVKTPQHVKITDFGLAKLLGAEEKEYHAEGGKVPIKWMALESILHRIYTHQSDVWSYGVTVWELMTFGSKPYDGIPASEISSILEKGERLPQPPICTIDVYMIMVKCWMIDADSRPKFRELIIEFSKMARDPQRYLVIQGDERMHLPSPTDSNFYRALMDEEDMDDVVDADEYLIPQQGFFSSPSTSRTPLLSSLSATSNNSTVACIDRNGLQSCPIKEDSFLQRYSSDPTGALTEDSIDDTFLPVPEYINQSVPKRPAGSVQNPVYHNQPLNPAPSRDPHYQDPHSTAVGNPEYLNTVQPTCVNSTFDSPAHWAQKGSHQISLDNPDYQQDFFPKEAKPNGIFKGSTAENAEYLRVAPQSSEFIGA
Chain of Dickkopf-related protein 1 (Homo sapiens) (O94907 whole entry, looked up): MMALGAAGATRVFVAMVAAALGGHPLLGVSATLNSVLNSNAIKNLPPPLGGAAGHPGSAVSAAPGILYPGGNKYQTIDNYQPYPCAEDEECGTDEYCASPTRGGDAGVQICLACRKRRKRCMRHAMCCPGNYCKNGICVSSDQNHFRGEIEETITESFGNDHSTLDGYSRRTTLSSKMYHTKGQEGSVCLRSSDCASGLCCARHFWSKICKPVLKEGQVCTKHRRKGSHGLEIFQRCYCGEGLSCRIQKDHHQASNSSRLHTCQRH
Chain of Follistatin-related protein 3 (Homo sapiens) (O95633 whole entry, looked up): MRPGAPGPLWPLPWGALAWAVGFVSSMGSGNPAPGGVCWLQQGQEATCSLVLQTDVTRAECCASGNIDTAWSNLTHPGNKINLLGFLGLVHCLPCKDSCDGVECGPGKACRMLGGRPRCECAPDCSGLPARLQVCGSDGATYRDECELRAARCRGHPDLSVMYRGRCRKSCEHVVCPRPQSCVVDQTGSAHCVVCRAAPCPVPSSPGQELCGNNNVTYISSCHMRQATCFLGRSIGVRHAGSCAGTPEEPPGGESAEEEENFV

Row | SMILES | composite z-score [1] | composite z-score [2] | composite z-score [3] | z-score [4] | composite z-score [5] | composite z-score [6] | composite z-score [7] | composite z-score [8] | composite z-score [9] | composite z-score [10] | composite z-score [11] | z-score [12] | composite z-score [13] | composite z-score [14] | composite z-score [15] | composite z-score [16] | composite z-score [17] | composite z-score [18] | composite z-score [19] | composite z-score [20]
1 | N#Cc1ccc(NN2C(C(O)c3ccc(I)cc3)C=CC3C(=O)N(c4ccccc4)C(=O)C32)cc1 (stereo not given) | 1.13 | 0.124 | 1.03 | 2.17 (inactive) | 0.549 | 0.656 | 0.0977 | 0.421 | -0.337 | 0.462 | 1.48 | 1.56 | -0.417 | 1.58 | 0.526 | 0.0803 | -0.16 | 1.56 | 0.0108 | 1.32
2 | CN(C)C(=O)[C@@]1(Cc2ccccc2N=[N+]=[N-])N=C(c2ccc(OCCCO)cc2)O[C@H]1c1ccccc1CN=[N+]=[N-] | 1.68 | 1.22 | 1.3 | -0.636 (inactive) | 0.689 | 1.21 | 0.0256 | 0.482 | 0.4 | 0.676 | 0.646 | -2.12 | 0.048 | 2.51 | 1.22 | 0.13 | 0.721 | 1.78 | 3.11 | 2.96
3 | COC(=O)C1=CC(c2ccc(CO)cc2)=CC(C2CC2)N(Cc2sc3ccccc3c2Cl)C=C1C(=O)OC (stereo not given) | 1.55 | 1.02 | 0.978 | -1.16 (inactive) | 0.855 | 1.3 | 0.242 | 1.19 | 0.304 | 0.715 | 1.29 | -1.27 | 0.204 | 2.45 | 0.975 | 0.0017 | 0.246 | 1.38 | 2.42 | 2.75
4 | CC(C)NC(=O)[C@@]1(Cc2ccccc2I)c2ccccc2C(=O)N(C2CCCCC2)[C@H]1c1ccc(CO)cc1 | 1.02 | 0.65 | 0.793 | 0.129 (inactive) | 1.1 | 1.2 | 0.118 | 1.35 | 0.4 | 0.386 | 1.46 | -1.21 | 0.398 | 1.48 | 0.458 | -0.0792 | 0.448 | 0.982 | 0.977 | 1.32
5 | CO[C@H]1O[C@H](CO)[C@@H](OC(=O)Nc2ccccc2)[C@H](OC(=O)Nc2ccc3c(c2)OCO3)[C@@H]1OC(=O)Nc1ccc2c(c1)OCO2 | 1.51 | 0.355 | 0.749 | -0.368 (inactive) | 0.183 | 1.19 | -0.374 | 0.558 | 0.355 | 0.794 | 1.32 | -0.245 | -0.244 | 1.92 | -0.819 | -0.0944 | 0.151 | 0.038 | 1.99 | 0.361
6 | C=C(COC)C(=O)CC[C@H](OC(=O)c1ccccc1-c1ccccc1C(=O)O)c1cccc(OCCO)c1 | 1.74 | -0.0615 | -0.462 | -3.03 (inactive) | 1.71 | 0.829 | 0.397 | 1.33 | 1.94 | 1.01 | 1.4 | -3.1 | 0.757 | 3.03 | 0.733 | 0.0519 | -0.17 | 0.0519 | 3.73 | -0.151
